Measured values reported in publication PMC12529666, “Dysregulation of AGO2-miRNA dynamics underlies the AGO2-associated Lessel–Kreienkamp syndrome”.

B1: ACACTTCA (ssRNA)
RNA 1: GAGUUCUACAGUCCGACGAUCCCAACACACUUCACACCUGGAAUUCUCGGGUGCCAA
RNA 2: UGGAGUGUGACAAUGGUGUUUG
DNA 1: GATCGTCGGACTGTAGAACTC
DNA 2: TTGGCACCCGAGAATTCCA
modifications: constant regions annealed to DNA blockers; guide miR-122 5' phosphate
B2: ACGCCTCA (ssRNA)
RNA 1: GAGUUCUACAGUCCGACGAUCCCAACACGCCUCACACCUGGAAUUCUCGGGUGCCAA
RNA 2: UGGAGUGUGACAAUGGUGUUUG
DNA 1: GATCGTCGGACTGTAGAACTC
DNA 2: TTGGCACCCGAGAATTCCA
modifications: constant regions annealed to DNA blockers; guide miR-122 5' phosphate
B3: GCATTTCA (ssRNA)
RNA 1: GAGUUCUACAGUCCGACGAUCCCAACGCAUUUCACACCUGGAAUUCUCGGGUGCCAA
RNA 2: UGGAGUGUGACAAUGGUGUUUG
DNA 1: GATCGTCGGACTGTAGAACTC
DNA 2: TTGGCACCCGAGAATTCCA
modifications: constant regions annealed to DNA blockers; guide miR-122 5' phosphate
B4: ATACCTCA (ssRNA)
RNA 1: GAGUUCUACAGUCCGACGAUCCCAACAUACCUCACACCUGGAAUUCUCGGGUGCCAA
RNA 2: UGGAGUGUGACAAUGGUGUUUG
DNA 1: GATCGTCGGACTGTAGAACTC
DNA 2: TTGGCACCCGAGAATTCCA
modifications: constant regions annealed to DNA blockers; guide miR-122 5' phosphate
B5: ATATCTCA (ssRNA)
RNA 1: GAGUUCUACAGUCCGACGAUCCCAACAUAUCUCACACCUGGAAUUCUCGGGUGCCAA
RNA 2: UGGAGUGUGACAAUGGUGUUUG
DNA 1: GATCGTCGGACTGTAGAACTC
DNA 2: TTGGCACCCGAGAATTCCA
modifications: constant regions annealed to DNA blockers; guide miR-122 5' phosphate
B6: ACATCCCA (ssRNA)
RNA 1: GAGUUCUACAGUCCGACGAUCCCAACACAUCCCACACCUGGAAUUCUCGGGUGCCAA
RNA 2: UGGAGUGUGACAAUGGUGUUUG
DNA 1: GATCGTCGGACTGTAGAACTC
DNA 2: TTGGCACCCGAGAATTCCA
modifications: constant regions annealed to DNA blockers; guide miR-122 5' phosphate
B7: ACATTTCA (ssRNA)
RNA 1: GAGUUCUACAGUCCGACGAUCCCAACACAUUUCACACCUGGAAUUCUCGGGUGCCAA
RNA 2: UGGAGUGUGACAAUGGUGUUUG
DNA 1: GATCGTCGGACTGTAGAACTC
DNA 2: TTGGCACCCGAGAATTCCA
modifications: constant regions annealed to DNA blockers; guide miR-122 5' phosphate
B8: ACGTCTCA (ssRNA)
RNA 1: GAGUUCUACAGUCCGACGAUCCCAACACGUCUCACACCUGGAAUUCUCGGGUGCCAA
RNA 2: UGGAGUGUGACAAUGGUGUUUG
DNA 1: GATCGTCGGACTGTAGAACTC
DNA 2: TTGGCACCCGAGAATTCCA
modifications: constant regions annealed to DNA blockers; guide miR-122 5' phosphate
B9: ATGCTCCG (ssRNA)
RNA 1: GAGUUCUACAGUCCGACGAUCCCAACAUGCUCCGCACCUGGAAUUCUCGGGUGCCAA
RNA 2: UGGAGUGUGACAAUGGUGUUUG
DNA 1: GATCGTCGGACTGTAGAACTC
DNA 2: TTGGCACCCGAGAATTCCA
modifications: constant regions annealed to DNA blockers; guide miR-122 5' phosphate
B10: GCACCTCA (ssRNA)
RNA 1: GAGUUCUACAGUCCGACGAUCCCAACGCACCUCACACCUGGAAUUCUCGGGUGCCAA
RNA 2: UGGAGUGUGACAAUGGUGUUUG
DNA 1: GATCGTCGGACTGTAGAACTC
DNA 2: TTGGCACCCGAGAATTCCA
modifications: constant regions annealed to DNA blockers; guide miR-122 5' phosphate

The binders below were run against AGO2 WT (phosphosite mutant background) (Homo sapiens, UniProt Q9UKV8 1-859, S387D;S824A;S828D;S831D;S834A) (assay: RNA Bind-n-Seq (nitrocellulose filter binding and sequencing); miR-122 guide loaded in AGO2; 60 min incubation; 30 mM Tris pH 8.0, 100 mM potassium acetate, 2 mM magnesium acetate, 0.5 mM TCEP, 0.005% NP-40, 0.01 mg/ml yeast tRNA; 3 nM AGO2-miR-122, 100 nM RNA library; 60; high values mean tight binding). Conditions: protein: recombinant; tags: His6 (N-terminal, pFastBac HTA).
Summary of the method: (§1)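 Fold enrichment is each target's read fraction divided by its read fraction in the input library. Sf9 insect cells expressed His-tagged AGO2 from baculovirus; the protein was loaded with a synthetic guide RNA and purified by Ni-NTA and a biotinylated capture oligo. The bound RNA was extracted, reverse-transcribed, barcode-amplified and sequenced on Illumina.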

Sequence of AGO2 WT (phosphosite mutant background) (Q9UKV8 whole entry S387D/S824A/S828D/S831D/S834A): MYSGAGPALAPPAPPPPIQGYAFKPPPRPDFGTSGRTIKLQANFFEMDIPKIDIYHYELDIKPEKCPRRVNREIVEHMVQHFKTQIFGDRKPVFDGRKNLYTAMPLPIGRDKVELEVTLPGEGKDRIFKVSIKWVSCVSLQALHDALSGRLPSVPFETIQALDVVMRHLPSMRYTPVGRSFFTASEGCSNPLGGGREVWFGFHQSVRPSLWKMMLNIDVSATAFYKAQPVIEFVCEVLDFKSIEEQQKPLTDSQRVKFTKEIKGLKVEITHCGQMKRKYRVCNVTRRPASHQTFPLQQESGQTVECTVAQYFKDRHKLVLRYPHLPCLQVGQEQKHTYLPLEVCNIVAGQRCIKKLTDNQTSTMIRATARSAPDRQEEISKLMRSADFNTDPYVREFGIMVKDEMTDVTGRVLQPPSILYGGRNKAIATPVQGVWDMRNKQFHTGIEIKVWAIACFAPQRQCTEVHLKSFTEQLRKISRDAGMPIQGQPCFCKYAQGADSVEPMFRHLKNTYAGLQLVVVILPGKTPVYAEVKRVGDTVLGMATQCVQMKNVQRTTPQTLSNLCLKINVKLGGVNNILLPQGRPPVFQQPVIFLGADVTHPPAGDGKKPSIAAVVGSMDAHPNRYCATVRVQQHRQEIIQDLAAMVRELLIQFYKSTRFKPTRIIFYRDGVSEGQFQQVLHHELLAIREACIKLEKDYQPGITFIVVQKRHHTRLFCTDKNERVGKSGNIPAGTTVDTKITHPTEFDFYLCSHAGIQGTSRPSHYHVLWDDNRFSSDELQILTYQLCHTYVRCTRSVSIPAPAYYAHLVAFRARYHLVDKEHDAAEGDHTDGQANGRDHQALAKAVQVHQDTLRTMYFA

| Binder | binding signal |
| --- | --- |
| B1 | 0.24 fold enrichment over input |
| B2 | 0.15 fold enrichment over input |
| B3 | 0.165 fold enrichment over input |
| B4 | 0.138 fold enrichment over input |
| B5 | 0.165 fold enrichment over input |
| B6 | 0.154 fold enrichment over input |
| B7 | 0.235 fold enrichment over input |
| B8 | 0.177 fold enrichment over input |
| B9 | 0.186 fold enrichment over input |
| B10 | 0.17 fold enrichment over input |

The binders below were run against AGO2 L192P (Homo sapiens, UniProt Q9UKV8 1-859, L192P;S387D;S824A;S828D;S831D;S834A) in the same assay as above. Conditions: protein: recombinant; tags: His6 (N-terminal, pFastBac HTA).
Summary of the method: as §1

Sequence of AGO2 L192P (Q9UKV8 whole entry L192P/S387D/S824A/S828D/S831D/S834A): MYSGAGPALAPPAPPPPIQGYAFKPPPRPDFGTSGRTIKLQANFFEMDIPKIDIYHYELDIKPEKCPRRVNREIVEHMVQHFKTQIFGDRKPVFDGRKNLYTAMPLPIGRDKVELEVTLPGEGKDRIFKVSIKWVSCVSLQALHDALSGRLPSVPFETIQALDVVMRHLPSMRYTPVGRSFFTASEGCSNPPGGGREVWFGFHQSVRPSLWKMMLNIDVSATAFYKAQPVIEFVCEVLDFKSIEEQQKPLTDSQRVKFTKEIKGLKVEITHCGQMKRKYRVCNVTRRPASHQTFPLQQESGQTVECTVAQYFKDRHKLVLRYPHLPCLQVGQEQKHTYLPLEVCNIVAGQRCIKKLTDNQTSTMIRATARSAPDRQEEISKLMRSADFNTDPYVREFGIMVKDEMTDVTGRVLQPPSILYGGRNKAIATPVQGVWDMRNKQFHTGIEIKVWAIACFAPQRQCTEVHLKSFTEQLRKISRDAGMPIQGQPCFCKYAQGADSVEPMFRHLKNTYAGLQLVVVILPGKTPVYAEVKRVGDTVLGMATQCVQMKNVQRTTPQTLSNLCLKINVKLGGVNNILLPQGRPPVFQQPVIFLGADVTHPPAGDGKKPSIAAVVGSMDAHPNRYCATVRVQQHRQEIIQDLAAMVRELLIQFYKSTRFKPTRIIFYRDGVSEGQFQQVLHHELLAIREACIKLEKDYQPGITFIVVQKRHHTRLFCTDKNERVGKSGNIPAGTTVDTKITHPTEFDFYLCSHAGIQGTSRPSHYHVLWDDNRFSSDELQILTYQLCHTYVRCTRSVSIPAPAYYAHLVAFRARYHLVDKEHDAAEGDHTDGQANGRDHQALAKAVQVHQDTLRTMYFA

| Binder | binding signal |
| --- | --- |
| B1 | 0.941 fold enrichment over input |
| B2 | 0.597 fold enrichment over input |
| B3 | 0.769 fold enrichment over input |
| B4 | 0.642 fold enrichment over input |
| B5 | 0.635 fold enrichment over input |
| B6 | 0.641 fold enrichment over input |
| B7 | 1.13 fold enrichment over input |
| B8 | 0.659 fold enrichment over input |
| B9 | 1.56 fold enrichment over input |
| B10 | 0.761 fold enrichment over input |

These binders were tested against AGO2 A367P (Homo sapiens, UniProt Q9UKV8 1-859, A367P;S387D;S824A;S828D;S831D;S834A) in the same assay as above. Conditions: protein: recombinant; tags: His6 (N-terminal, pFastBac HTA).
Summary of the method: as §1

Sequence of AGO2 A367P (Q9UKV8 whole entry A367P/S387D/S824A/S828D/S831D/S834A): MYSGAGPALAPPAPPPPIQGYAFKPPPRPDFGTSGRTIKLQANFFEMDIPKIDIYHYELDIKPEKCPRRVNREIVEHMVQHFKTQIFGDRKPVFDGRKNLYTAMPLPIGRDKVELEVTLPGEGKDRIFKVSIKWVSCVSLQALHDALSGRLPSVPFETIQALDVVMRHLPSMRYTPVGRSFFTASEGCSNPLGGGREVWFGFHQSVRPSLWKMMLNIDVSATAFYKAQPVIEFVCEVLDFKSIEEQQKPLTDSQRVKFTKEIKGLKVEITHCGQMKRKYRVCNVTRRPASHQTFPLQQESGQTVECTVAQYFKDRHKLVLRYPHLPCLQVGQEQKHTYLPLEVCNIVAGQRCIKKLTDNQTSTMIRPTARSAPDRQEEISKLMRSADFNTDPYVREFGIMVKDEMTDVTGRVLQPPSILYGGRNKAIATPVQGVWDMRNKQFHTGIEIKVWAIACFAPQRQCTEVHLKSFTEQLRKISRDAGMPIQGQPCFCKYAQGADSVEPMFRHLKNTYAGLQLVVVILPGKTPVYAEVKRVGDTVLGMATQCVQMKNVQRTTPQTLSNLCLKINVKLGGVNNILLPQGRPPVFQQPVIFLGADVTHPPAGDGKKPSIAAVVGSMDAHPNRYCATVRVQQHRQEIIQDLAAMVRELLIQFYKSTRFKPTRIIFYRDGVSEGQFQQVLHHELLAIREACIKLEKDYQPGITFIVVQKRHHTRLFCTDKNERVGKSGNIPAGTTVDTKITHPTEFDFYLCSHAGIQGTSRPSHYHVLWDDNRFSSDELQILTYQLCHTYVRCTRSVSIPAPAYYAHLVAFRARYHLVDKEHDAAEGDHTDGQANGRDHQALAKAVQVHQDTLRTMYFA

| Binder | binding signal |
| --- | --- |
| B1 | 0.66 fold enrichment over input |
| B2 | 0.316 fold enrichment over input |
| B3 | 0.434 fold enrichment over input |
| B4 | 0.406 fold enrichment over input |
| B5 | 0.396 fold enrichment over input |
| B6 | 0.325 fold enrichment over input |
| B7 | 0.727 fold enrichment over input |
| B8 | 0.413 fold enrichment over input |
| B9 | 1.45 fold enrichment over input |
| B10 | 0.505 fold enrichment over input |

The binders below were run against AGO2 T357M (Homo sapiens, UniProt Q9UKV8 1-859, T357M;S387D;S824A;S828D;S831D;S834A) in the same assay as above. Conditions: protein: recombinant; tags: His6 (N-terminal, pFastBac HTA).
Summary of the method: as §1

Sequence of AGO2 T357M (Q9UKV8 whole entry T357M/S387D/S824A/S828D/S831D/S834A): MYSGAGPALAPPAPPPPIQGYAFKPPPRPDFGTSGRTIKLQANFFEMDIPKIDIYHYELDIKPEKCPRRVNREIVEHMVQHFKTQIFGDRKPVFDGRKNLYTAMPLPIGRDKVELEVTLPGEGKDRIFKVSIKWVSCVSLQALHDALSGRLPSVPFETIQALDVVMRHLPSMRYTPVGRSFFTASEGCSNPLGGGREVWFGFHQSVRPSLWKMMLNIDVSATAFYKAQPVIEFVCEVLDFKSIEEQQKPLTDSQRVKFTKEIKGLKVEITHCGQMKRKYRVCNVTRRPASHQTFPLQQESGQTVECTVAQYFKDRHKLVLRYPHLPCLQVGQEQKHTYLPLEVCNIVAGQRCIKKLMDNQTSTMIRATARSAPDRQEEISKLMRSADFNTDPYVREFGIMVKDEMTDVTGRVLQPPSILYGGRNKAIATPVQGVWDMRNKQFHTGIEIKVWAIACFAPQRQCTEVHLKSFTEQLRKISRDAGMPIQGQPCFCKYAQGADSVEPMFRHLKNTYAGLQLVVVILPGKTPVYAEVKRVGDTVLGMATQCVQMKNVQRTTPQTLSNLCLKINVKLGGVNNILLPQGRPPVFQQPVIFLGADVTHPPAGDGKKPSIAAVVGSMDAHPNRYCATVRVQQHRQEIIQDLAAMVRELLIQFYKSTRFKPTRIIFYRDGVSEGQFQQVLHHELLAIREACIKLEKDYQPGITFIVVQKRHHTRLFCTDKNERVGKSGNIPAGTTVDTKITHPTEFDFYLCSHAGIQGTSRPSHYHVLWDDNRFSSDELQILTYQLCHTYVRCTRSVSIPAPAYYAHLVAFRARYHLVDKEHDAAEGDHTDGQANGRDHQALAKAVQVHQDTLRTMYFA

| Binder | binding signal |
| --- | --- |
| B1 | 0.675 fold enrichment over input |
| B2 | 0.623 fold enrichment over input |
| B3 | 0.679 fold enrichment over input |
| B4 | 0.575 fold enrichment over input |
| B5 | 0.657 fold enrichment over input |
| B6 | 0.628 fold enrichment over input |
| B7 | 0.709 fold enrichment over input |
| B8 | 0.689 fold enrichment over input |
| B9 | 0.527 fold enrichment over input |
| B10 | 0.643 fold enrichment over input |

These binders were tested against AGO2 F182del (Homo sapiens, UniProt Q9UKV8 1-859, S387D;S824A;S828D;S831D;S834A;del182-182) in the same assay as above. Conditions: protein: recombinant; tags: His6 (N-terminal, pFastBac HTA).
Summary of the method: as §1

Sequence of AGO2 F182del (Q9UKV8 other isoform, or with tags, fused parts or gaps S387D;S824A;S828D;S831D;S834A;del182-182): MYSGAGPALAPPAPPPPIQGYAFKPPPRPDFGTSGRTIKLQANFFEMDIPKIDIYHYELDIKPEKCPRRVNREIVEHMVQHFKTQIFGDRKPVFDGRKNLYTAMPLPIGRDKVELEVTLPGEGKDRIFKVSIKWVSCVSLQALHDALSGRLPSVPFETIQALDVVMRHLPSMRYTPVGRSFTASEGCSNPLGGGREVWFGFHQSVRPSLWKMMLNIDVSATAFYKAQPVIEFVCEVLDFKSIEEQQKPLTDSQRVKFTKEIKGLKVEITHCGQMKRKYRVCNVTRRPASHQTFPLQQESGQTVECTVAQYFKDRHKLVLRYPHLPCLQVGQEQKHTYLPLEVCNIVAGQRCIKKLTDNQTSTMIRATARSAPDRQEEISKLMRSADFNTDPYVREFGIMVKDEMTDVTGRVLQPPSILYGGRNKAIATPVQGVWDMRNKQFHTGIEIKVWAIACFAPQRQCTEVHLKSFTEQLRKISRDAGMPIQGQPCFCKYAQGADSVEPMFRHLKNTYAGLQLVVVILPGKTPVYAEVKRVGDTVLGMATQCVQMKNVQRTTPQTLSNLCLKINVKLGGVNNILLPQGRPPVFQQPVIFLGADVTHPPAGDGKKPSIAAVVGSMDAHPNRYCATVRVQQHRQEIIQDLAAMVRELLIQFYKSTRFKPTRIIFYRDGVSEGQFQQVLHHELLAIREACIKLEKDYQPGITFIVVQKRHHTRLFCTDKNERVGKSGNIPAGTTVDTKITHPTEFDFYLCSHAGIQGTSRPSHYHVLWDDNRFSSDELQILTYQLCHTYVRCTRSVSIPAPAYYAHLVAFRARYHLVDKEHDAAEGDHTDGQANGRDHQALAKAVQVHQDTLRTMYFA

| Binder | binding signal |
| --- | --- |
| B1 | 2.79 fold enrichment over input |
| B2 | 0.822 fold enrichment over input |
| B3 | 1.83 fold enrichment over input |
| B4 | 1.82 fold enrichment over input |
| B5 | 1.42 fold enrichment over input |
| B6 | 1.11 fold enrichment over input |
| B7 | 4.77 fold enrichment over input |
| B8 | 1.38 fold enrichment over input |
| B9 | 1.55 fold enrichment over input |
| B10 | 2.01 fold enrichment over input |
